An excerpt weighted towards active compounds, which were near 0.59% of everything screened.
Vif-APOBEC3F blk = inhibitors of Vif-A3F interaction; AID 602313; Potency, µM (doses to about 46.1 µM), without a hit: at the top dose activity, negative = active; HeLa A3F-eYFP + Vif (tagged APOBEC3F with the HIV-1 protein that degrades it), YFP fluorescence increase; 0.2% of 390,000 active; further: potency means the concentration at half of the fitted maximal effect; % of control where 0% means no effect; nearly all actives have a fitted effect of over 65% in size
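HeLa cells stably expressing Vif plus C-terminally eYFP-tagged A3F were seeded, incubated overnight at 37 deg C, dosed with compound, incubated overnight again at 37 deg C. Yellow fluorescence (Ex 488/Em 500-530) reported blocked Vif-mediated A3F-eYFP degradation.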
IDH1 R132H inh = human IDH1 R132H inhibition. O75874. IDH1-R132H enzyme, NADPH consumption, diaphorase/resazurin fluorescence. Potency, µM (doses to about 76.6 µM), for the others: at the top dose activity change, negative = inhibition, most hits filed as inhibitors. 0.093% of 390,000 active. AID 602179; further: potency means the concentration at half of the fitted maximal effect; on the % scale 0 is the no-effect control and ±100 the full control effect; nearly all actives have a fitted effect of over 65% in size
Target sequence (O75874 whole entry R132H, stated change not applied): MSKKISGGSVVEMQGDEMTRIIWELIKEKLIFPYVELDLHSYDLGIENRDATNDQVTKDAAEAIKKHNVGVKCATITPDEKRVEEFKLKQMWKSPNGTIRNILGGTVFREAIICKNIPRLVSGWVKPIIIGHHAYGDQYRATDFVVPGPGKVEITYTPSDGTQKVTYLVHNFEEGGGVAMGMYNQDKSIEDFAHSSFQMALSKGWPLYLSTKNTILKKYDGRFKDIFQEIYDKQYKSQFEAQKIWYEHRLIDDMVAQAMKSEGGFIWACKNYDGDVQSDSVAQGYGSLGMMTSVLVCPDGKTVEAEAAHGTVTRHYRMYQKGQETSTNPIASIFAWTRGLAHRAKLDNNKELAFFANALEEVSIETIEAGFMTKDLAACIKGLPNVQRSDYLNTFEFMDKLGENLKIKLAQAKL
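IDH1-R132H (0.5 ug/mL) preincubated 30 min with compound, then NADPH (0.016 mM) and alpha-KG (2 mM) added; 80 min at RT, pH 7.5. Remaining NADPH coupled via diaphorase/resazurin to fluorescence (540/590 nm); concentration-response curves normalized to no-enzyme control.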
PTHR1 agonist = agonists of human PTHR1 parathyroid hormone receptor; Q03431; HEK293 GP2 PTHR1 cells, GloSensor cAMP luminescence, 1 h; Potency, µM (series often up to 115 µM), inactives show top-dose activation, hits mostly activators; 0.075% of 410,000 active; further: potency means the concentration at half of the fitted maximal effect; nearly all actives have a fitted effect of over 55% in size
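HEK-293-derived GP2 cells expressing PTHR1 and a GloSensor cAMP reporter, 3,000/well, plated overnight, given luciferin plus IBMX (each 0.5 mM as added) for 1 h at 37 °C, then compound for 1 h at 37 °C. Luminescence was read after 15 min at room temperature.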
LDHA block = blocks human lactate dehydrogenase A; P00338; purified LDHA, NADH/diaphorase-resazurin fluorescence; active compounds read low; activity change, % (values are at about 110 or 230 µM); 0.15% of 480,000 active; AID 1347041; in the data active means activity change below about -30%; inconclusive means mostly about -25% to -30%;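 further: plate controls were DMSO wells for no effect and wells without enzyme for full effect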
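Remaining NADH was detected by diaphorase (0.133 mg/mL) converting 37 µM resazurin to fluorescent resorufin, read at 0 and 20 minutes. The preceding 5-minute room-temperature reaction used 2 nM LDHA, 0.2 mM sodium pyruvate and 0.06 mM NADH at pH 7.4.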
PINK1 expr mod = changes PINK1 expression; PINK1 immunofluorescence, high-content cytometry, 24 h; Potency, µM (top dose mostly 76.6 µM), without a hit: at the top dose activation (PINK1 increase), hits mostly activators; 0.2% of 410,000 active; active means well fitted activation curve with a large enough effect; inconclusive means small, poorly fitted or top-dose-only effect; cell line not stated here; further: potency means the concentration at half of the fitted maximal effect; % of control where 0% means no effect; nearly all actives have a fitted effect of over 65% in size
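Stable cell line, 250 cells/well, 12 h attachment; compounds pinned at 5 concentrations, 24 h; CCCP control. Fixed with nuclear dye, primary antibodies 12 h at 10 degrees C, secondary plus cell stain; laser-scanning cytometer read.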
Vif-APOBEC3G blk = Vif-A3G binding inhibition. AID 602310. HeLa A3G-eYFP + Vif (tagged APOBEC3G with the HIV-1 protein that degrades it), YFP fluorescence, overnight. Q9HC16. Potency, µM (titrated, usually from 46.1 µM), inactives show top-dose activity, negative = active, actives largely listed as inhibitors. 0.076% of 410,000 active; further: potency means the concentration at half of the fitted maximal effect; on the % scale 0 is the no-effect control and ±100 the full control effect; nearly all actives have a fitted effect of over 60% in size
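Read-out is eYFP fluorescence (Ex 488/Em 500-530) from Vif-expressing HeLa A3G-eYFP cells; more signal means A3G escaped Vif-mediated degradation. Cells plated overnight, compound pinned in, incubated overnight at 37 deg C.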
Starred values were filed as active, the others as inactive; [ ] = dose if it differs, or a comment. Unless noted, the call rests on the fitted dose curve; in most records, active means well fitted curve in the direction sought with a large enough effect; inconclusive means small, poorly fitted or top-dose-only effect, or another doubt; inactive means no such curve, though single readings can be large; an effect the other way counts as inactive or inconclusive.

Results for O=C(Cn1nc(CNc2ccc(Br)cc2)[n+]2c1CCCCC2)c1ccc([N+](=O)[O-])cc1 ?
Vif-APOBEC3F blk: -7%; IDH1 R132H inh: 2%; PTHR1 agonist: inactive; LDHA block: -2; PINK1 expr mod: 40µM*; Vif-APOBEC3G blk: 3%

What do the screens show for `CCN1CCN(CCOCCOc2ccccc2)CC1`?
Vif-APOBEC3F blk: -4%; IDH1 R132H inh: -13%; PTHR1 agonist: -22%; LDHA block: -30*; PINK1 expr mod: 1%; Vif-APOBEC3G blk: -2%

How did Cc1ccc(NC(=S)NCc2cccn2C)cc1 do in these assays?
Vif-APOBEC3F blk: -5%; IDH1 R132H inh: 2%; PTHR1 agonist: 3.5µM*; LDHA block: 4; PINK1 expr mod: 3%[38.3 µM]; Vif-APOBEC3G blk: 0%

What do the screens show for `CC(=O)c1ccccc1OCCN1CCN(C2CCS(=O)(=O)C2)CC1` (stereo not drawn)?
LDHA block: 0

What do the screens show for `CC(NC(=S)Nc1cccc(C(F)(F)F)c1)C(C)(C)C` (stereo not drawn)?
Vif-APOBEC3F blk: 32µM*; IDH1 R132H inh: -15%; PTHR1 agonist: inactive; LDHA block: 1; PINK1 expr mod: inconclusive; Vif-APOBEC3G blk: 1%

Results for N#CC(c1ccccc1)c1ccc2c(C(F)(F)F)cc(C(F)(F)F)nc2n1 (stereo not drawn) ?
Vif-APOBEC3F blk: -2%; IDH1 R132H inh: -3%; PTHR1 agonist: -19%[57.5 µM]; LDHA block: -2; PINK1 expr mod: inconclusive; Vif-APOBEC3G blk: 9%

Results for N#C/C(=C\c1ccc(C(=O)O)cc1)c1nc2sc3c(c2c(=O)[nH]1)CCCC3 ?
Vif-APOBEC3F blk: inconclusive; IDH1 R132H inh: 0%; PTHR1 agonist: 5%; LDHA block: 2; PINK1 expr mod: 32µM*; Vif-APOBEC3G blk: inconclusive

How did O=C(COC(=O)C12CC3CC(CC(O)(C3)C1)C2)Nc1ccc([N+](=O)[O-])cc1Cl do in these assays?
LDHA block: -1

What do the screens show for `Cc1ccc2c(c1)sc(-c1ccc(N(C)C)cc1)[n+]2C`?
Vif-APOBEC3F blk: 22µM*; IDH1 R132H inh: 10%; PTHR1 agonist: -89%; LDHA block: -7; PINK1 expr mod: inconclusive; Vif-APOBEC3G blk: inconclusive

What do the screens show for `CCc1cc(=O)n2c([nH]c3ccccc32)c1C#N`?
Vif-APOBEC3F blk: 4%; IDH1 R132H inh: 10%; PTHR1 agonist: -35%[57.5 µM]; LDHA block: 13; PINK1 expr mod: -1%; Vif-APOBEC3G blk: -2%

How did CCc1cc(C(=O)NNC(=S)NC(=O)c2ccccc2)cs1 do in these assays?
LDHA block: 2

What do the screens show for `COc1ccc(NC(=O)CSc2nc3c(oc4ccccc43)c(=O)n2Cc2ccco2)cc1Cl`?
Vif-APOBEC3F blk: 8.9µM*; IDH1 R132H inh: -16%; PTHR1 agonist: inactive; LDHA block: -5; PINK1 expr mod: 3%; Vif-APOBEC3G blk: inconclusive

How did COc1cccc(NC(=O)c2sc3nc(C)c(C(=O)Nc4ccc(C)cc4C)c(-c4ccco4)c3c2N)c1 do in these assays?
Vif-APOBEC3F blk: inconclusive; IDH1 R132H inh: 0%; PTHR1 agonist: -24%; LDHA block: -2; PINK1 expr mod: 3%; Vif-APOBEC3G blk: -21%

Results for N#CC1=C(N)Oc2c(c(=O)[nH]c3ccccc23)C1c1ccccc1Cl (stereo not drawn) ?
LDHA block: 3

What do the screens show for `Cc1cc(SCC(=O)c2cccs2)nc2ccccc12`?
Vif-APOBEC3F blk: 11µM*; IDH1 R132H inh: 2%; PTHR1 agonist: inactive; LDHA block: -4; PINK1 expr mod: 9%; Vif-APOBEC3G blk: inconclusive

How did CC(C)(C)c1ccc(-c2cn(-c3ccc(Br)cc3)c3[n+]2CCCS3)cc1 do in these assays?
Vif-APOBEC3F blk: 1%; IDH1 R132H inh: -13%; PTHR1 agonist: -27%; LDHA block: -2; PINK1 expr mod: 35µM*; Vif-APOBEC3G blk: -1%

How did COc1c(CNC2CCN(Cc3ccccc3)C2)c(C)nn1C (stereo not drawn) do in these assays?
LDHA block: 5

Source: PubChem
